According to PubChem BioAssay (Tox21):
Records with an inconclusive call do not appear. Activity calls are given as the source filed them. Calls come from the whole dose curve.

Test: qHTS assay to identify small molecule agonists or antagonists of the thyroid stimulating hormone receptor (TSHR) signaling pathway - wild type cell line counter screen (AID 1259384)
Conditions: HEK293 wild type, cAMP HTRF counter-screen; series mostly up to 92.4 µM; cAMP activity change: at the top concentration
Description: U.S. Tox21 Program National Center for Advancing Translational Sciences [NCATS] NIH Chemical Genomics Center [NCGC] U.S. Environmental Protection Agency [EPA] National Institutes of Environmental Health Sciences [NIEHS] National Toxicology Program [NTP] U.S. Food and Drug Administration [FDA] Tox21 Assay Overview: TSHR is the receptor for thyrotropin (thyroid stimulating hormone or TSH), a member of the glycoprotein hormone family. TSH is released by the anterior pituitary gland and is the main regulator of thyroid gland growth and development. Upon binding circulating thyrotropin, a G-protein signal cascade activates adenylyl cyclase and […] cAMP concentration is increased. cAMP is a key second messenger involved extensively in cellular signal transduction pathways associated with the majority of G-protein coupled receptors (GPCRs). The activation of these GPCRs by neurotransmitters, lipids, nucleotides, peptides and hormones results in the activation or the inhibition of plasma membrane-bound adenylate cyclase through heterotrimeric G-proteins. A cell-based TSHR-Hek293 assay can be used to identify TSHR agonists. To eliminate the false positive compounds identified from screening a cell-based TSHR-Hek293 cell line, cAMP assay in a wild type Hek293 cells was used as a counter screening.
Tox21 Assay Protocol Summary: Hek293 cells (wild type) were dispensed at 800 cells/4 uL/well in 1536-well white plates using a Multidrop dispenser. After the assay plates were incubated at a 37 C/5% CO2 incubator for 18 hrs, 23 nL of compounds dissolved in DMSO, positive controls or DMSO only was transferred to the assay plate by a pin tool, followed by 1 ul medium containing Ro20-1724. After 30 min of incubation at room temperature, 2.5 ul/well of cAMP-d2 and 2.5 ul/well of anti-cAMP-cryptate were added respectively into the assay plates using a Flying Reagent Dispenser. The plates were incubated at room temperature for 1 hr. The fluorescence intensity in the plates was measured using an Envision plate reader. Each test compound was measured at 15 concentrations and in triplicates.
% is set by controls: 0 for no effect and ±100 for the full control effect.

SMILES | cAMP activity change | Potency
COc1ccnc(CS(=O)c2nc3ccc(OC(F)F)cc3[nH]2)c1OC (stereo not given) | -4.24% [at 42.5 µM, active compounds read high] (inactive) | –
S=C([S-])NCCNC(=S)[S-].[Mn+2] | 7.49% (inactive) | –
CCCCCCCCCCCc1ccccc1 | -0.305% (inactive) | –
CC(C)(COC(=O)c1ccccc1)COC(=O)c1ccccc1 | 6.82% (inactive) | –
C[C@@H](c1ncncc1F)C(O)(Cn1cncn1)c1ccc(F)cc1F (stereo not given in full) | -2.41% [at 42.5 µM, active compounds read high] (inactive) | –
CCO[Si](CCCCl)(OCC)OCC | -6.71% (inactive) | –
CCCCC/C=C\C/C=C\CCCCCCCC(=O)NC(C)c1ccccc1 (stereo not given) | -5.35% [at 42.5 µM, active compounds read high] (inactive) | –
O=C1c2ccccc2S(=O)(=O)N1CCCCN1CCN(c2ncccn2)CC1 | 5.65% [at 42.5 µM, active compounds read high] (inactive) | –
CC1OC(=O)C(C)OC1=O (stereo not given) | 1.31% (inactive) | –
COc1cc2c(cc1OC)C(C(C(=O)N(CCc1ccc(OC)c(OC)c1OC)CCc1ccc(OC)c(OC)c1OC)c1ccccc1)=NCC2 (stereo not given) | 1.74% [at 42.5 µM, active compounds read high] (inactive) | –
O=C1[C@H]2CCCC[C@H]2C(=O)N1CCCCN1CCN(c2nsc3ccccc23)CC1 | 0.231% [at 42.5 µM, active compounds read high] (inactive) | –
CC1CCC(=O)C1=O (stereo not given) | -0.386% (inactive) | –
C/C=C(/C(=C/C)c1ccc(OC(C)=O)cc1)c1ccc(OC(C)=O)cc1 | -2.36% [at 42.5 µM, active compounds read high] (inactive) | –
CC(CSC(=O)c1ccccc1)C(=O)N1C[C@@H](Sc2ccccc2)C[C@H]1C(=O)O (stereo not given in full) | 7.8% [at 18.9 µM, active compounds read high] (inactive) | –
O=C(CS)Nc1ccccc1 | -1.76% [at 42.5 µM, active compounds read high] (inactive) | –
COc1ccc(C)cc1[N+](=O)[O-] | 3.87% (inactive) | –
O=CC1CC=CCC1 (stereo not given) | 2.19% (inactive) | –
Cc1cccc(C)c1NC(=O)CN(CC(=O)O)CC(=O)O | 0% [at 42.5 µM, active compounds read high] (inactive) | –
CC(C)C[C@H]1C(=O)N2CCC[C@H]2[C@]2(O)O[C@](NC(=O)[C@@H]3C=C4c5cccc6[nH]c(Br)c(c56)C[C@H]4N(C)C3)(C(C)C)C(=O)N12 | -2.73% [at 42.5 µM, active compounds read high] (inactive) | –
C[C@H]1C[C@H]2[C@@H]3CCC4=CC(=O)C=C[C@]4(C)[C@@]3(Cl)[C@@H](O)C[C@]2(C)[C@@]1(O)C(=O)CO | -3.27% [at 42.5 µM, active compounds read high] (inactive) | –

SMILES | cAMP activity change | Potency
C/C=C/C(=O)CC | -0.0314% [at 18.9 µM, active compounds read high] (inactive) | –
O=C(NCCO[N+](=O)[O-])c1cccnc1 | 4.76% [at 42.5 µM, active compounds read high] (inactive) | –
ClCCOCCOCCCl | 1.83% (inactive) | –
O=S(c1cc(Cl)cc(Cl)c1O)c1cc(Cl)cc(Cl)c1O | 0.588% [at 42.5 µM, active compounds read high] (inactive) | –
C=CC(=O)OCCOCCOCCOCCOC(=O)C=C | – | inactive
CCCCC(=O)OCC(=O)[C@H]1[C@H](C)C[C@H]2[C@@H]3C[C@H](F)C4=CC(=O)C=C[C@]4(C)[C@@]3(F)[C@@H](O)C[C@@]21C | -3.13% [at 42.5 µM, active compounds read high] (inactive) | –
O=C1OC(=O)C2C3C=CC(C3)C12 (stereo not given) | -0.322% (inactive) | –
C[Si](C)(CCCN)O[Si](C)(C)CCCN | 1.16% (inactive) | –
O=[N+]([O-])c1ccc(NCCO)c(OCCO)c1 | 2.11% (inactive) | –
O=C(OCCc1ccccc1)c1ccccc1 | -0.412% (inactive) | –
O=C1OC(CN2CCOCC2)CN1/N=C/c1ccc([N+](=O)[O-])o1 (stereo not given) | -0.231% [at 42.5 µM, active compounds read high] (inactive) | –
CC(=O)OC[C@H]1O[C@@H](n2ncc(=O)[nH]c2=O)[C@H](OC(C)=O)[C@@H]1OC(C)=O | -10.1% [at 42.5 µM, active compounds read high] (inactive) | –
CC(C)(C)Cl | -0.0258% (inactive) | –
C=CC(=O)OCCOc1ccccc1 | 3.64% (inactive) | –
CCCCCCOC(=O)NC(=N)c1ccc(NCc2nc3cc(C(=O)N(CCC(=O)OCC)c4ccccn4)ccc3n2C)cc1 | -6.12% [at 42.5 µM, active compounds read high] (inactive) | –
CCCCCCCCCOS(=O)(=O)O | 2.53% (inactive) | –
O=C(Nc1ccc(S(=O)(=O)N2CCOCC2)cc1)c1cc(Cl)ccc1NS(=O)(=O)c1ccc(Cl)s1 | 6.78% [at 42.5 µM, active compounds read high] (inactive) | –
CCCCCCCCCCCCCCCCCCOS(=O)(=O)O | 3.7% (inactive) | –
O=C(Cl)c1cc(C(=O)Cl)cc(C(=O)Cl)c1 | -1.12% (inactive) | –
Cc1oc2c(NC(=O)c3c(Cl)cccc3Cl)cccc2c1C(C)(C)O | 8.63% (inactive) | –
